# ChEMBL document CHEMBL3988442, “University of Dundee, Small-Polar-MMV Screening Library” (2021)
# For some assays here: Entries with a potency or affinity are not part of this list.
# How the values were obtained:
# Parameters in all cases: scale not given: direction of the effect not stated beside the values
# [1] = target: Protein translocase subunit SecA (Escherichia coli (strain K12)) (UniProt P10408); test: Assay to Identify E. coli SecA ATPase Inhibitors; assay type: functional; details: 30 µM
# Chain of Protein translocase subunit SecA (Escherichia coli (strain K12)) (P10408 whole entry): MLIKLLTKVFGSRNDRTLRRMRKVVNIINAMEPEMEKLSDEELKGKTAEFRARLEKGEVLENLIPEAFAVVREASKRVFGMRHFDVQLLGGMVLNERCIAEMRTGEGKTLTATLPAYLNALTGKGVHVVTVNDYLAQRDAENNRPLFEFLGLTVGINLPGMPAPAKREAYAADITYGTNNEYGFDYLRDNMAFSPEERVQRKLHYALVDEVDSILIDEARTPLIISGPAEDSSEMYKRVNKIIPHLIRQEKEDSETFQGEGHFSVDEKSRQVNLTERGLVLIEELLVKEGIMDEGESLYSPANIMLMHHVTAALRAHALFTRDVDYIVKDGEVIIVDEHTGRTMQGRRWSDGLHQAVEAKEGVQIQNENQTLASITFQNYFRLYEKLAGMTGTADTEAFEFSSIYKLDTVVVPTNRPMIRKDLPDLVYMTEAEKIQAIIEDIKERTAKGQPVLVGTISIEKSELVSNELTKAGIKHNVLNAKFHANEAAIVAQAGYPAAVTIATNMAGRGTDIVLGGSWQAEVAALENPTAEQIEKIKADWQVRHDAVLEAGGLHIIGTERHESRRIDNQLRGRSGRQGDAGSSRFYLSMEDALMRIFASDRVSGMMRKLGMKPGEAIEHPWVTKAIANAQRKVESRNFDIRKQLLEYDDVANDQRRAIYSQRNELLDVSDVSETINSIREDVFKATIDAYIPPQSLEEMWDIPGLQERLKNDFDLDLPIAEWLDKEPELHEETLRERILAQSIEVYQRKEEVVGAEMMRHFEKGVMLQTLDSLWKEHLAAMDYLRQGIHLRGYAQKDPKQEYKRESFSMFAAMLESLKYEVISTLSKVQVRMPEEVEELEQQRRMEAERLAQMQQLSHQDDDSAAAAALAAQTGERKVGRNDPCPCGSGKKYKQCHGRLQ
# [2] = target: T1, Ubiquitin-activating enzyme e1, putative (Leishmania donovani (strain BPK282A1)) (UniProt E9BSI1); test: Leishmania donovani Ubiquitin Activating Enzyme (LdE1); assay type: functional; details: 30 µM
# T1 sequence (whole entry): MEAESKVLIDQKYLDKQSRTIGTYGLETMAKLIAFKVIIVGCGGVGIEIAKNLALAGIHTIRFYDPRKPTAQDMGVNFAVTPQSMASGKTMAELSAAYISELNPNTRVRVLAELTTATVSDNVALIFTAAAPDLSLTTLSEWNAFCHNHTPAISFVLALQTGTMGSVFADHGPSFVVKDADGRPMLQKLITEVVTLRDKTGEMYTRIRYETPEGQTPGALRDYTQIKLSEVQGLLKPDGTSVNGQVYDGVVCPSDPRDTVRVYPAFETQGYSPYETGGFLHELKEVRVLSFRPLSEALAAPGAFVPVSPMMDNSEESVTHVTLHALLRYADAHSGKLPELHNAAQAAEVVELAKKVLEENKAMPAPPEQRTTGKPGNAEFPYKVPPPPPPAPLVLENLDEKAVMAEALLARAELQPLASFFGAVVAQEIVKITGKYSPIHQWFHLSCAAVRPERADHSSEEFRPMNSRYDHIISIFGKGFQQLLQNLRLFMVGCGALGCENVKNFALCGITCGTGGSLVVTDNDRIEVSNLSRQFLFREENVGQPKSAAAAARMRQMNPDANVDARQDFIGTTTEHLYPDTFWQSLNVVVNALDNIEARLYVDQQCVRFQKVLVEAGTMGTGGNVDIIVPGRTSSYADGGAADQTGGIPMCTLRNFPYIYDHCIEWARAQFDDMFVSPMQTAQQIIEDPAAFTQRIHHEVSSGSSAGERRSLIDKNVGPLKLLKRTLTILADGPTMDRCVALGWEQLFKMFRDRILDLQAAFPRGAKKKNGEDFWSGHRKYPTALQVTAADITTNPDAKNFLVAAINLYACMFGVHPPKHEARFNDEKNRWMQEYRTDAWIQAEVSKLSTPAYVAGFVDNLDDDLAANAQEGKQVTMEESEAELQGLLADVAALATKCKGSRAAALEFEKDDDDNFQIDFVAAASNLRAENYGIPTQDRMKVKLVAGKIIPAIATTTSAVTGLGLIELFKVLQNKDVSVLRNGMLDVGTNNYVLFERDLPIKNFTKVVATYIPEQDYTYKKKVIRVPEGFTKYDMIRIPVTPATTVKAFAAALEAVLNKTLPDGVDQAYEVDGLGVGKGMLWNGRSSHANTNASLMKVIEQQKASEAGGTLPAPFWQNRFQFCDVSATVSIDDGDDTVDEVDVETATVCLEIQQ
# [3] = target: AMP-activated protein kinase, AMPK (Homo sapiens) (UniProt P54646+O43741+P54619+Q9UGJ0+Q9Y478+Q13131+Q9UGI9); test: AMP-dependent Kinase enzyme assay. An in vitro enzyme assay that detects ADP turnover that is directly proportional to AMPK activity. This uses naive AMPK that is activated during the assay with MK-8722; assay type: functional; details: 30 µM
# [4] = target: Sialic acid-binding Ig-like lectin 9 (Homo sapiens) (UniProt Q9Y336); test: Hs-Siglec9 ALPHAscreen SOP 20170721; details: 10 µM
# Chain of Sialic acid-binding Ig-like lectin 9 (Homo sapiens) (Q9Y336 whole entry): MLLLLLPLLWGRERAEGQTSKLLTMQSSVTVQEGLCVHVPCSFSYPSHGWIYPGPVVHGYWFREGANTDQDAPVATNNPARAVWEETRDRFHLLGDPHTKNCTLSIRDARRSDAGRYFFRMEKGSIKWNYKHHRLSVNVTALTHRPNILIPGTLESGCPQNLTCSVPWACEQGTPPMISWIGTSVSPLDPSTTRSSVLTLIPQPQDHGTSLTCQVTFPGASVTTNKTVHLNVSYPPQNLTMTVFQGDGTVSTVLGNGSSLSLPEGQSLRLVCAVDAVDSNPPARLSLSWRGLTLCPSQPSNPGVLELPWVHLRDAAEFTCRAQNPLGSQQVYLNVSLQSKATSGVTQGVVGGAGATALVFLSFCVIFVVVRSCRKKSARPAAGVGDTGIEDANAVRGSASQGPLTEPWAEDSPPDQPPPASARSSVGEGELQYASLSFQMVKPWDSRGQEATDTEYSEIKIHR
# Trypanosoma cruzi = test: Trypanosoma cruzi phosphomannomutase and mannose-1-phosphate guanylyltransferase assay; assay type: functional; details: 10 µM
# [5] = target: T2, Arginase-2, mitochondrial (Homo sapiens) (UniProt P78540); test: in vitro enzyme assay to detect the production of urea directly proportional to the activity of Arginase II; assay type: functional; details: 33.3 µM; further: in the data most compounds retested in dose-response had high values
# T2 sequence (whole entry): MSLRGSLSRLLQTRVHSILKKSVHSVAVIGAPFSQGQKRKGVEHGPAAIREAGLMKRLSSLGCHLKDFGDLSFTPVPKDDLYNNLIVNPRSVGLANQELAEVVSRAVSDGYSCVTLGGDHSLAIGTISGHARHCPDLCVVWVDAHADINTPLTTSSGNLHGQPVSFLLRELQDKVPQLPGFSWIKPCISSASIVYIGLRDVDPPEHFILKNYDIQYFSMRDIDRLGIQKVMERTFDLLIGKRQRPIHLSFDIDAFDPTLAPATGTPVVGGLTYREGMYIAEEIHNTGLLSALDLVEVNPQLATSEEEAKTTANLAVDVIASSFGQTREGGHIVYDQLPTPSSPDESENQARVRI
# [6] = target: T3, Proteasome subunit beta (Trypanosoma cruzi) (UniProt O96673); test: Trypanosoma cruzi proteasome chymotrypsin-like activity (TcProtChymo) assay.; further: in the data most compounds retested in dose-response had high values; assay type: functional; details: 9.37 µM
# T3 sequence (whole entry): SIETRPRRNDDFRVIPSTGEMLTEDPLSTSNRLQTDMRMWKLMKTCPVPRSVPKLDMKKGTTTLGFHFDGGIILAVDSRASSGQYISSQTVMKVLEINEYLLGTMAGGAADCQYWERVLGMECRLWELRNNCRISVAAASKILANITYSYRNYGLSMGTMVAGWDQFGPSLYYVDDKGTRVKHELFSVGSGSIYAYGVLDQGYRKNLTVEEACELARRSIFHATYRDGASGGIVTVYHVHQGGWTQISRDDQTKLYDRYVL
# Homo sapiens = species on record: Homo sapiens; test: To identify inhibition of the IFN signalling (Jak-Stat) pathway via expression of an eGFP reporter gene under the control of an IFN-stimulated response element (ISRE) containing MxA promoter.; assay type: functional; details: 30 µM
# [7] = target: T4, Tyrosyl-tRNA synthetase, putative (Trypanosoma cruzi (strain CL Brener)) (UniProt Q4DSP6); test: Trypanosoma cruzi tyrosyl tRNA synthetase (TcYRS) _High Tyrosine SOP; assay type: functional; details: 30 µM; further: in the data most compounds retested in dose-response had high values
# T4 sequence (whole entry): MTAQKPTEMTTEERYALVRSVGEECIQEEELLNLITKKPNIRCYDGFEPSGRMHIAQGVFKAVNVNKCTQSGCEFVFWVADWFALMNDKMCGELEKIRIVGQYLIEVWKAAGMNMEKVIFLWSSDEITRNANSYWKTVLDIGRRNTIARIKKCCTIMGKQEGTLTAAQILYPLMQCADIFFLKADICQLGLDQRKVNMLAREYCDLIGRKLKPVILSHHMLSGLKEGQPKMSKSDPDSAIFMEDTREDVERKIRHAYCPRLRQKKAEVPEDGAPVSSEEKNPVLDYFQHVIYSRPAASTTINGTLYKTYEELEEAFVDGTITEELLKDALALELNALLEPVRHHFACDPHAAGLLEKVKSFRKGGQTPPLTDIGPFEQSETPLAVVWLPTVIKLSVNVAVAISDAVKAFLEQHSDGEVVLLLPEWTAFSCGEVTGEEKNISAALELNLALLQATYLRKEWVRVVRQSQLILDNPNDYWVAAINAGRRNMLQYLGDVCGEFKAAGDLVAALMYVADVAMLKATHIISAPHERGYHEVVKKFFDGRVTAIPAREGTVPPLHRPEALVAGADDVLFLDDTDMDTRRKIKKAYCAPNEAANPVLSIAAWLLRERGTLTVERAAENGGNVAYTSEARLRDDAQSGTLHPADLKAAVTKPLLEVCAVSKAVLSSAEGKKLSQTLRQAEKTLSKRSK
# [8] = target: T4, Tyrosyl-tRNA synthetase, putative (Trypanosoma cruzi (strain CL Brener)); test: Trypanosoma cruzi tyrosyl tRNA synthetase (TcYRS) SOP; assay type: functional; details: 30 µM
# [9] = target: Chromo domain-containing protein 1 (Saccharomyces cerevisiae (strain ATCC 204508 / S288c) (Baker's yeast)) (UniProt P32657); test: ScCHD-1 Enzyme Inhibition Assay; assay type: functional; details: 30 µM; further: in the data most compounds retested in dose-response had high values
# Chain of Chromo domain-containing protein 1 (Saccharomyces cerevisiae (strain ATCC 204508 / S288c) (Baker's yeast)) (P32657 whole entry, the tested form may be a part): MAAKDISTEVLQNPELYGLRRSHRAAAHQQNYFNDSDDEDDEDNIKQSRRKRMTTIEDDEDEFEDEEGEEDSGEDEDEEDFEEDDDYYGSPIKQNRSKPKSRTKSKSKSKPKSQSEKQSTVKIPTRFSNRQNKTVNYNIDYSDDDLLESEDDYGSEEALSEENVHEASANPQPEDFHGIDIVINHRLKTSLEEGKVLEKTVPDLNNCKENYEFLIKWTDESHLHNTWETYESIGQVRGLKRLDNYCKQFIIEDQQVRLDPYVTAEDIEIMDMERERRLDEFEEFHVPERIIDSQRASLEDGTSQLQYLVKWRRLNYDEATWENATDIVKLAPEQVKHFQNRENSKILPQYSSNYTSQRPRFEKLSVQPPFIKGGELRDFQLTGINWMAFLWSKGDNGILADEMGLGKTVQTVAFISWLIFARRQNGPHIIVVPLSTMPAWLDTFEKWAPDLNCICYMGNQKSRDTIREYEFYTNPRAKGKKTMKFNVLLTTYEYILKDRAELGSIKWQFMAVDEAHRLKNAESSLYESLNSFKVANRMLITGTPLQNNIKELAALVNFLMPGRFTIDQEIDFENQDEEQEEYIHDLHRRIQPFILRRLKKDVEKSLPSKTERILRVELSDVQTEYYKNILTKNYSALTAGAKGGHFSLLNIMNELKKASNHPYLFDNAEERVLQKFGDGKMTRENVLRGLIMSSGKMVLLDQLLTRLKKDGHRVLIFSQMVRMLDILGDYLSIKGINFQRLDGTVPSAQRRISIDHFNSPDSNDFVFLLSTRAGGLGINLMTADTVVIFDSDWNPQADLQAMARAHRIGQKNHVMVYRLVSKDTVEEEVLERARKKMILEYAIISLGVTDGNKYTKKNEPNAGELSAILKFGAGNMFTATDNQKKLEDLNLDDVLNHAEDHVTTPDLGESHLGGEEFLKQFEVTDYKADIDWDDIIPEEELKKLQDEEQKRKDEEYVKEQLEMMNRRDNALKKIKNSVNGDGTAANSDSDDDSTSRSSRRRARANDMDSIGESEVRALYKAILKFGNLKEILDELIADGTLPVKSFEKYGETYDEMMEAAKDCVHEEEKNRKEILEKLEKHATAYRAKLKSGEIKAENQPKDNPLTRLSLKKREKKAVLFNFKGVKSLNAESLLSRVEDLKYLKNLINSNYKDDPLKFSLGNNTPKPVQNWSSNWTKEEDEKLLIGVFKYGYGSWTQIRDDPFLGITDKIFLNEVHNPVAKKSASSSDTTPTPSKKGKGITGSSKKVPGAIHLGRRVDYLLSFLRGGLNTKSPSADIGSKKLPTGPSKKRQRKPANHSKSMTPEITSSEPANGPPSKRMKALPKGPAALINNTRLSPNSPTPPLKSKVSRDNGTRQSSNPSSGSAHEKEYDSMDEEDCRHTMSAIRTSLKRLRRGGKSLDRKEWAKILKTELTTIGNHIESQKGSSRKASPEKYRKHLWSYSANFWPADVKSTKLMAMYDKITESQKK
SMILES,Percent Effect [1] [%],Percent Effect [2] [%],Percent Effect [3] [%],Percent Effect [4] [%],Percent Effect (Trypanosoma cruzi) [%],Percent Effect [5] [%],Percent Effect [6] [%],Percent Effect (Homo sapiens) [%],Percent Effect [7] [%],Percent Effect [8] [%],Percent Effect [9] [%]
CN(C)C(=O)CN1CCCCC1c1nc(N)ncc1-c1cccc(F)c1 (configuration not stated),-4.39,21.3,1.75,-10.4,5.12,-4.43,17.9,6.49,4.25,14.1,-4.14
O=C(O)c1nnn(Cc2cccc(C(F)(F)F)c2)c1-c1cccnc1,2.36,6.67,10.2,-2.89,-4.13,-10.4,8.5,4,7.41,12.8,-7.79
Cc1nc(NCCc2ccc(Cl)cc2)cc(C(=O)N2CCCCC2)n1,-1.97,7.79,7.85,-0.26,-8.16,-16.6,22.6,10.8,0,1.24,-2.69
Cc1cc(C2CCCN2C(=O)c2cc3c(s2)CCC3)on1 (configuration not stated),-6.23,5.26,2.83,3.1,6.58,-1.92,14.4,-0.279,0.49,4.88,-7.02
CSCC[C@H](NC(=O)Cn1ccc2c(Cl)cccc21)C(=O)O,0.448,12,2.92,2.75,-3.93,-6.87,15.2,-1.36,3.17,7.69,-6.56
CCn1cc(CN2CCC(c3nnc(CN(C)C)n3CC)CC2)cn1,0.381,10.4,3.2,6.14,-4.03,-1.38,14,4.82,2.15,6.17,0.0159
COCCN1C[C@@H](C)[C@@]2(COCCN(C(=O)c3cnc(C)cn3)C2)C1,0.144,10.7,6.23,3.86,-3.28,-21.3,12.7,-11.1,-5.21,12.5,-6.61
c1ccc(-c2cnc(CNCC3CCCN3c3cccnn3)o2)cc1 (configuration not stated),-1.23,-5.2,3.3,-5.27,1.86,3.16,15.8,0.932,16.2,21.2,-20.7
O=C(c1ccsc1)N1CCc2c(COCc3ccncc3)cncc2C1,0.395,-8.22,0.499,1.44,-0.397,1.2,10,3.9,3.12,3.7,-0.158
CNC(=O)CS(=O)(=O)Cc1coc(-c2ccc(OC)cc2)n1,-3.22,2.7,-2.86,-2.16,-1.35,-1.91,12.8,7.16,2.65,-4.88,-2.91
Cc1nc(C)n(C2CCCN(C(=O)CCCn3ccnc3)C2)n1 (configuration not stated),-8.21,0,0.109,0.244,-3.91,2.92,10.4,5.38,4.95,3.66,-1.65
O=C(CCc1ccccc1)N1CCn2cc(Cn3cncn3)nc2C1,-2.68,0,5.15,7.21,-3.45,-3.23,14.6,22.4,1.06,-1.28,1.43
Cn1cc(-c2csc(N3CCOCC3)n2)cn1,-3.35,1.39,-45.6,-2.23,1.26,2.21,0.702,1.08,15.8,28.2,-0.624
COc1c(CNCc2ccnc(N3CCCC3)c2)c(C)nn1C,-5.03,3.8,-1.28,2.4,0.103,-0.215,-4.12,7.98,7.29,15.2,-7.79
CCCS(=O)(=O)N1CCC2(CN(c3cnn(C)c3)C(=O)CN2C)C1 (configuration not stated),1.02,10.8,5.11,-11.2,-4.69,0.833,20.4,6.16,6.93,8.54,1.55
O=C1CC(c2cccc(O)c2)c2c(c(C(=O)O)cn2-c2ccccc2)N1 (configuration not stated),-3.46,1.33,-385,1.46,-3.34,-5.81,14.6,7.35,0,-5.13,-11.7
CCN(C)S(=O)(=O)N(CC)Cc1ccc2c(c1)OCO2,-5.09,15.6,0.454,4.35,-4.49,1.42,8.11,11.3,4.85,19.5,-8.91
CCn1nc(C)c2ccn(CC(=O)NC3CCCC3)c(=O)c21,-4.42,7.79,58,0.145,-4.63,0.645,5.57,20.1,-1.06,-6.41,-2.48
COc1ccc(OCC(=O)NC(C)c2ccccc2)c(C(=O)O)c1 (configuration not stated),-7.92,0,-0.906,3.42,-4.4,-0.744,6.78,-2.11,-1.07,-1.24,-2.92
O=C(C1CCOCC1)N1C[C@@H]2C[C@@H](c3nc(C4CC4)cs3)O[C@@H]2C1,0.171,16.4,-11.2,8.5,3.57,-11.6,13.8,1.09,11.5,21,0.447
CC(C)CN1CCC(NC(=O)c2ccc(F)cc2I)CC1,-4.38,23.6,-16,29.2,7.48,39.7,8.6,-5.59,4.21,17.9,-10.3
CC(=O)N1CCN(C(=O)CN2CCc3c(ncn3C3CC3)C2)CC1,-0.513,19,-1.56,-4.08,1.33,5.38,17.5,11.7,1.04,5.06,-19.7
